# Only some compounds are listed: those with a hit (about 2.1% of all), similar ones and a draw of the others.
# aSyn rescue: rescues yeast growth from alpha-synuclein toxicity; Yeast expressing alpha-synuclein, growth rescue, BacTiter-Glo, 24 h; Potency, µM (series often up to 46.1 µM), for inactives: at the top dose growth rescue (activation), actives largely listed as activators; 0.14% of 370,000 active; AID 652106; note: % of control where 0% means no effect; nearly all actives have a fitted effect of over 65% in size
#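 Rescue of yeast growth: cells expressing toxic alpha-synuclein, induced in galactose at OD600 0.02, incubated with compound 24 h at 30 C. ATP luminescence quantified growth; inhibitors of toxicity appear as activators.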
# Abeta rescue: restores growth of yeast expressing A-beta42 peptide. yeast expressing A-beta42, growth rescue, OD600, 48 h; response scale: 0% DMSO, 100% iron-clioquinol control. Potency, µM (series often up to 46.1 µM), usual class: activators. 0.063% of 410,000 active; note: nearly all actives have a fitted effect of over 55% in size
#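 Yeast A-beta toxicity model in growth medium with pinned compounds, 48 h at 30 C; growth read as absorbance at 600 nm. Normalized to FeCl3/clioquinol equimolar mix (positive) and DMSO (negative).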
# TDP43 rescue: inhibitors of TDP-43 toxicity in yeast. TDP-43 expressing yeast growth rescue, BacTiter-Glo, 24 h. AID 652104. Potency, µM (highest dose often 46.1 µM), without a hit: at the top dose growth rescue (activation), actives largely listed as activators. 1.8% of 410,000 active; note: % of control where 0% means no effect; nearly all actives have a fitted effect of over 50% in size
#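 Luminescence from BacTiter-Glo reports growth of TDP-43-expressing yeast after 24 hr at 30 deg C with compound. Cells were raffinose-pregrown to mid-log, then seeded in galactose medium at OD600=0.02.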
# FUS suppressor: rescues growth of FUS-expressing yeast | S. cerevisiae FUS-expressing, growth rescue, OD600, 24 h | Potency, µM (doses to about 76.6 µM), hits mostly activators | 0.24% of 390,000 active | AID 1347120;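 note: plate controls were DMSO vehicle for no effect and reference control for full effect; nearly all actives have a fitted effect of over 55% in size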
#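 Restored growth of FUS-toxic S. cerevisiae, read as 600 nm absorbance after 24 h at 30C in galactose medium (starting OD 0.005). Controls CP55940 and DMSO.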
# * marks the source's active call; other numbers are inactive results; i = inactive; ? = inconclusive; nt = no result given; [ ] = remark or other dose. Calls come from the whole dose curve; as a rule, active = well fitted curve in the direction sought with a large enough effect; inconclusive = small, poorly fitted or top-dose-only effect, or another doubt; inactive = no such curve, though single readings can be large; an effect the other way counts as inactive or inconclusive. Potency is the fitted concentration of half-maximal effect.
SMILES,aSyn rescue,Abeta rescue,TDP43 rescue,FUS suppressor
Cc1ccccc1C(=O)N1CCc2c([nH]c3ccccc23)C1C(F)(F)F (stereo unspecified),13%,i,22µM*,i
CCc1ccc(-c2ccc3nnc(SCC(N)=O)n3n2)cc1,1%,i,19%,i
CN(C)C(=O)N1CCC(C(=O)N2CCCC(C(=O)c3ccc(C(C)(C)C)cc3)C2)CC1 (stereo unspecified),2%,i,2%,i
O=C(OCn1ncc(Cl)c(Cl)c1=O)c1ccccc1Cl,11%,i,5.6µM*,i
O=C(NCC1CCCO1)c1ccc(-c2ccccc2Cl)o1 (stereo unspecified),20%,i,20µM*,i
COc1ccc(OC)c(CCNC(=O)C2=C(C)C(=O)OC23CCC(C)CC3)c1 (stereo unspecified),nt,i,22%,i
COc1ccc2nc(N3C(=O)/C(=C/c4ccc(Cl)cc4)NC3=S)sc2c1,-2%,i,1%,i
COc1ccc(/C=N/NC(=O)c2ccn[nH]2)cc1CSc1ccccn1,1%,nt,11%,i
COCCn1c(SCC(=O)NC2CCCCC2)nnc1-c1ccco1,-2%,i,-3%,i
CCCCC(=O)NNC(=S)NC(=O)c1cccc([N+](=O)[O-])c1,?,i,14µM*,i
Cc1cccc(CCN=c2c([N+](=O)[O-])nn(-c3ccccc3)n2O)c1,1%,i,16µM*,i
CCOC(=O)c1ccc2c(c1)N(Cc1cc(C)ccc1C)C(=O)c1ccccc1S2(=O)=O,nt,i,1%,i
Cc1ccc(C)c2[nH]c(=O)c(CN(CCN3CCCC3)C(=O)Nc3cccc(Cl)c3)cc12,5%,?,-6%,35µM*
O=S(=O)(Nc1cccc(-c2ccc(N3CCCCCC3)nn2)c1)c1ccc(F)cc1,5%,i,-5%,?
Cc1cc2c(cc1C)-c1nnnn1C(N1CCC(Cc3ccccc3)CC1)C(=O)N2 (stereo unspecified),0%,i,25µM*,i
COc1cccc(CN(C)C(=O)c2ccc(NC(=O)CC3SC(N4CCCCC4)=NC3=O)cc2)c1OC (stereo unspecified),2%,i,18%,i
COc1cccc(C(=O)Nc2nnc(-c3ccc(Cl)cc3)o2)c1,?,?,3.2µM*,i
CC(=O)c1c(C)oc2ccc(N(C(=O)c3ccncc3)S(=O)(=O)c3ccc(F)cc3C)cc12,nt,i,20µM*,?
Cc1ccc(C(=O)Nc2cc(S(=O)(=O)N3CCOCC3)ccc2N2CCCC2)cc1,3%,i,21%,i
NC(=S)NN=Cc1nccc2ccccc12,20µM*,?,21%,i
O=C(Nc1nc2ccccc2s1)C1c2ccccc2Oc2ccccc21,-15%,i,10µM*,i
CCCn1nc(C(=O)NCC2COc3ccccc3O2)c2ccccc2c1=O (stereo unspecified),2%[1.84 µM],i,22µM*,i
CCOc1ccc(S(=O)(=O)N2CCC(C(=O)N3CCOCC3)CC2)cc1C,9%,i,-2%,i
CCOc1ccc(NC2=C(OC)C(=O)c3ccccc3C2=O)cc1,-12%,i,18µM*,i
CCCCCn1c(=O)c(C(=O)OCC)c(O)c2ccccc21,13%,i,-7%,i
SMILES,aSyn rescue,Abeta rescue,TDP43 rescue,FUS suppressor
CCc1ccc2c(c1)cc(CN(C(=S)Nc1ccccc1C)C1CC1)c1nnnn12,0%,i,5%,i
Cc1cccc(/C(N)=N/OC(=O)c2ccncc2)c1,-10%,i,?,i
CN(CCc1ccccc1)C(c1ccnc2ccccc12)c1nnnn1-c1ccc2c(c1)OCCO2 (stereo unspecified),1%,i,35µM*,?
O=C(Cn1nc(-c2ccccc2)ccc1=O)Nc1ccc(N2CCN(C(=O)c3cccs3)CC2)cc1,-4%,i,4%,8.9µM*
CCOC(=O)c1[nH]c2c(c1Cc1ccccc1)C(=O)CC(c1ccccc1)C2 (stereo unspecified),nt,i,13µM*,i
O=C(NC(=S)Nc1ccccc1N1CCCCC1)c1ccccc1,-12%,i,11µM*,i
CCn1c(=O)cc(OCC(=O)Nc2cccnc2)c2ccccc21,1%,i,20%,i
COc1ccc(-c2csc(C(O)c3ccc(F)cc3)n2)cn1 (stereo unspecified),2%,i,35µM*,i
Cc1ccc(CNC(=O)CCC(=O)N2CC3CCCN3c3ccccc32)cc1 (stereo unspecified),nt,i,24%,i
O=C(Nc1ncc2c(n1)-c1ccccc1CC2)c1ccc(F)cc1,5%,i,10µM*,i
CCOc1ccc(C2=CC(c3cccc(Br)c3)n3c(nc4ccccc43)N2)cc1Cl (stereo unspecified),nt,i,13µM*,i
CCn1nc(C)c2c(-c3ccccc3)cc(=O)n(C(C)C(=O)Nc3cc(C)ccc3C)c21 (stereo unspecified),nt,i,4%,i
COCc1cc(Sc2ccc(Br)cc2)nc(-c2ccccc2)n1,-7%,i,23%,i
Cc1[nH]n(S(=O)(=O)c2ccccc2)c(=O)c1N=Nc1cccc(Cl)c1,-6%,i,16%,i
O=C1N(CCCl)c2ccc(Br)cc2C12OCCO2,3%,i,10µM*,i

# Screens (PubChem)
